{"source": "PubChem BioAssay AID492960", "about": "(National Center for Advancing Translational Sciences (NCATS), 2010)", "note": "Inconclusive results are not listed. Values without a mark were called inactive. Active and inactive are the calls of the source. Calls follow the shape of the dose curve; as a rule, active = well fitted curve in the direction sought with a large enough effect; inconclusive = small, poorly fitted or top-dose-only effect, or effect the other way, or another doubt; inactive = no such curve, though single readings can be large or run the other way."}
{"test": "Secondary Assay for lipid storage modulators: HepG2 cell LDSA assay for probe SAR", "settings": "HepG2 lipid droplet BODIPY, laser-scanning cytometry, 18-24 h; series mostly up to 46.1 µM; activity, negative = less lipid: at the top concentration", "method_in_brief": "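Dose-response lipid-storage test: HepG2 cells were fed 400 uM oleic acid with compound for 18-24 h at 24 degrees C. BODIPY 493/503 intensity gave droplet accumulation, and an object ratio was taken against CellTracker Red cell counts. Percent activity was set against 20 uM Triacsin C as full inhibition.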"}
{"smiles": "CCOC(=O)C1CCN(C(=O)C2(NC(=O)NCc3ccccc3)CCCCC2)CC1", "activity, negative = less lipid": "-15.6%"}
{"smiles": "Cc1cc2c(cc1C1(c3ccc(C(=O)O)cc3)CC1)C(C)(C)CCC2(C)C", "activity, negative = less lipid": "-10.4%"}
{"smiles": "CCOc1ccc(CCNC(=O)c2ccccn2)cc1OCC", "activity, negative = less lipid": "48.1%"}
{"smiles": "CCOc1ccc(CCNC(=O)c2cc3sc(CC)cc3n2C)cc1OCC", "activity, negative = less lipid": "20.8%"}
{"smiles": "O=C(Cc1ccccc1)NC1CCCc2c1cnn2-c1ccc(F)cc1F", "note": "(stereo unspecified)", "activity, negative = less lipid": "5.04%"}
{"smiles": "Cc1cc(SCc2sc(-c3ccc(C(F)(F)F)cc3)nc2C)ccc1OCC(=O)O", "activity, negative = less lipid": "1.3%"}
{"smiles": "CCn1c(-c2ccc(C)cc2)cnc1SCC(=O)Nc1nc(C)cs1", "activity, negative = less lipid": "-3.9%"}
{"smiles": "O=C(NC1CCCc2c1cnn2-c1ccc(F)cc1F)c1ccccn1", "note": "(stereo unspecified)", "Potency": "inactive"}
{"smiles": "COc1ccc(CCNC(=O)c2cc3sccc3n2Cc2ccccc2)cc1OC", "activity, negative = less lipid": "11.7%"}
{"smiles": "CCOc1ccc(CCNC(=O)c2cc3sccc3n2Cc2ccc(-n3cncn3)cc2)cc1OCC", "activity, negative = less lipid": "18.2%"}
{"smiles": "CCCn1c(-c2ccc(OC)cc2)cnc1SCC(=O)Nc1nc(C)c(C)s1", "activity, negative = less lipid": "6.49%"}
{"smiles": "COc1ccc(-n2ncc3c2CCCC3NC(=O)c2cnc(C)cn2)cc1", "note": "(stereo unspecified)", "Potency": "12.5 µM (active)"}
{"smiles": "CCOc1ccc(CCNC(=O)c2cc3sccc3n2CC)cc1OCC", "Potency": "11.2 µM (active)"}
{"smiles": "O=C(NC1CCCc2c1cnn2-c1ccccc1F)c1cccc2nccnc12", "note": "(stereo unspecified)", "activity, negative = less lipid": "0%"}
{"smiles": "O=C(NC1CCCc2c1cnn2-c1ccc(F)cc1F)c1cccs1", "note": "(stereo unspecified)", "activity, negative = less lipid": "-28.1%"}
{"smiles": "CCOc1ccc(CCNC(=O)c2cc3sccc3n2Cc2cccc(C)c2)cc1OCC", "activity, negative = less lipid": "-22.1%"}
{"smiles": "O=C(NCCc1ccc2c(c1)OCO2)c1cc2sccc2n1Cc1ccccc1", "activity, negative = less lipid": "11.7%"}
{"smiles": "O=C(NC1CCCc2c1cnn2-c1ccc(F)cc1F)c1cnccn1", "note": "(stereo unspecified)", "activity, negative = less lipid": "10.3%"}
{"smiles": "CCOc1ccc(CCNC(=O)c2ccc3ccccc3n2)cc1OCC", "activity, negative = less lipid": "61% [at 38.8 µM]"}
{"smiles": "CCOc1ccc(CCNC(=O)c2ccc3[nH]ccc3c2)cc1OCC", "activity, negative = less lipid": "67.5%"}
{"smiles": "CCOc1ccc(CCNC(=O)C2(c3ccccc3)CC2)cc1OCC", "activity, negative = less lipid": "-5.19%"}
{"smiles": "CCOc1ccc(CCNC(=O)c2csc(Br)n2)cc1OCC", "activity, negative = less lipid": "-2.6% [at 38.8 µM]"}
{"smiles": "O=C(Nc1ccccc1-c1cn2c(CN3CCNCC3)csc2n1)c1cnc2ccccc2n1", "Potency": "11.2 µM (active)"}
{"smiles": "CCOc1ccc(CCNC(=O)c2cc3sccc3[nH]2)cc1OCC", "activity, negative = less lipid": "15.8%"}
{"smiles": "CCOc1ccc(CCNC(=O)C2COc3ccccc3O2)cc1OCC", "note": "(stereo unspecified)", "activity, negative = less lipid": "6.49%"}
{"smiles": "Cc1ccc(-c2cnc(SCC(=O)Nc3nccs3)n2Cc2ccco2)cc1", "activity, negative = less lipid": "13%"}
{"smiles": "CCOC(=O)C1CCN(C(=O)CNC(=O)Nc2ccccc2Cl)CC1", "activity, negative = less lipid": "16.9%"}
{"smiles": "COc1ccc(-c2cnc(SCC(=O)Nc3nccs3)n2Cc2ccccc2)cc1", "activity, negative = less lipid": "7.79%"}
{"smiles": "COc1ccc(-c2cnc(SCC(=O)Nc3nc(C)cs3)n2Cc2ccco2)cc1", "activity, negative = less lipid": "20.8%"}
{"smiles": "COc1ccc(-c2cnc(SCC(=O)Nc3nc(C)cs3)n2-c2ccccc2)cc1", "activity, negative = less lipid": "6.49%"}
{"smiles": "O=C(NC1CCCc2c1cnn2-c1ccc(F)cc1F)c1cccc(=O)[nH]1", "note": "(stereo unspecified)", "activity, negative = less lipid": "-20.9%"}
